Experimental data published in article PMC7862700, “An all-to-all approach to the identification of sequence-specific readers for epigenetic DNA modifications on cytosine”.

Experiments:
Assay in all cases: DAPPL (digital affinity profiling via proximity ligation, sequencing); 10 mM Tris-HCl pH 7.5, 50 mM NaCl, 1 mM DTT, 4% glycerol, room temperature, 30 min; GST-TFs on glutathione beads, 16-mer random dsDNA library, 0.1% formaldehyde crosslink after washing; high values mean tight binding
FEV = molecular target: T1, FEV (Homo sapiens, UniProt Q99581 1-238); details: protein: recombinant; tags: N-terminal GST; dsDNA, one strand shown
T1 sequence: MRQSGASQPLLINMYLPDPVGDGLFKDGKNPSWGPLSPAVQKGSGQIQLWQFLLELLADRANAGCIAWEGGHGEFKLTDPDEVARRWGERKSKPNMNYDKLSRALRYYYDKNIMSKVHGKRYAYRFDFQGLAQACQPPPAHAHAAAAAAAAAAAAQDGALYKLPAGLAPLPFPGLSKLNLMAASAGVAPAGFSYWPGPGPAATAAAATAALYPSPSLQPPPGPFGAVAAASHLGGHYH
In short: (§1)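 Binding signal is defined as a hexamer's read frequency for one factor over its frequency for the tag-only sample. To obtain reads, GST-fused human transcription factors were expressed in yeast, captured on glutathione beads, barcoded with DNA and pooled with that sample. Pools met 200 nmole of a 16-mer random double-stranded DNA library in Tris/NaCl/DTT/glycerol buffer for 30 min at room temperature before washing, 0.1% formaldehyde crosslinking, proximity ligation (BsaI/T4 ligase, 1 h, 37 °C), PCR and Illumina NextSeq500 sequencing.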

ETV5 = ETV5 (Homo sapiens, UniProt P41161 1-510); details: protein: recombinant; tags: N-terminal GST; dsDNA, one strand shown
In short: as §1

HSF1 = HSF1 (Homo sapiens, UniProt Q00613 1-529); details: protein: recombinant; tags: N-terminal GST; chain copies: 3; dsDNA, one strand shown
In short: as §1

SPIC = molecular target: T2, SPIC (Homo sapiens, UniProt Q8N5J4 1-248); details: protein: recombinant; tags: N-terminal GST; dsDNA, one strand shown
T2 sequence: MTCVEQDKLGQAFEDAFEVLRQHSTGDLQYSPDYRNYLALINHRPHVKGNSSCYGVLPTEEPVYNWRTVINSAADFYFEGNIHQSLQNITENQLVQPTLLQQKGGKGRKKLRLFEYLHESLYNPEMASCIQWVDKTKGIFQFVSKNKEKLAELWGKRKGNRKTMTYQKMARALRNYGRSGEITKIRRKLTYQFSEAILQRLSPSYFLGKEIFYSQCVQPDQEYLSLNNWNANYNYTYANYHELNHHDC
In short: as §1

ELF4 = ELF4 (Homo sapiens, UniProt Q99607 1-663); details: protein: recombinant; tags: N-terminal GST; dsDNA, one strand shown
In short: as §1

ELK4 = molecular target: T3, ELK4 (Homo sapiens, UniProt P28324-2 1-405); details: protein: recombinant; tags: N-terminal GST; dsDNA, one strand shown
T3 sequence: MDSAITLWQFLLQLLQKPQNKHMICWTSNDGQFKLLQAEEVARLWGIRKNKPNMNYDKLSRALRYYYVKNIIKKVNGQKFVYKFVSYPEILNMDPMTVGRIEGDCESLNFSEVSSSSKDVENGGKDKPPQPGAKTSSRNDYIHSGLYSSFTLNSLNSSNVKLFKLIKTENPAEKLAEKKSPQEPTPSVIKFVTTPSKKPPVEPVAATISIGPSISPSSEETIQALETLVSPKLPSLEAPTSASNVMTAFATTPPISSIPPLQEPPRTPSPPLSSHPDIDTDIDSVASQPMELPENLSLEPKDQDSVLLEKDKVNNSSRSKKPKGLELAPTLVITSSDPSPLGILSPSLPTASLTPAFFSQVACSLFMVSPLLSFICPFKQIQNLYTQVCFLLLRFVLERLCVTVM
In short: as §1

ETV2 = molecular target: T4, ETV2 (Homo sapiens, UniProt O00321 1-342); details: protein: recombinant; tags: N-terminal GST; dsDNA, one strand shown
T4 sequence: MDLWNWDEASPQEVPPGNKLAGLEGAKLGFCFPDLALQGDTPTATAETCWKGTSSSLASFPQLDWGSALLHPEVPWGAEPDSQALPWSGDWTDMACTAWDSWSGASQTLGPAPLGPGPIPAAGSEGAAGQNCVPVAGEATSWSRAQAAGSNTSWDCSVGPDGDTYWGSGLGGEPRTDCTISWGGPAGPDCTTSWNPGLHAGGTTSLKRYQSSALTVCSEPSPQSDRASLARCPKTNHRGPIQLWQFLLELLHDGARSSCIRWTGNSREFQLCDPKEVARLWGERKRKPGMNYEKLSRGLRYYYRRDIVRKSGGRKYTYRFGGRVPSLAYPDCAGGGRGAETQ
In short: as §1

ELF3 = molecular target: T5, ELF3 (Homo sapiens, UniProt P78545 1-371); details: protein: recombinant; tags: N-terminal GST; dsDNA, one strand shown
T5 sequence: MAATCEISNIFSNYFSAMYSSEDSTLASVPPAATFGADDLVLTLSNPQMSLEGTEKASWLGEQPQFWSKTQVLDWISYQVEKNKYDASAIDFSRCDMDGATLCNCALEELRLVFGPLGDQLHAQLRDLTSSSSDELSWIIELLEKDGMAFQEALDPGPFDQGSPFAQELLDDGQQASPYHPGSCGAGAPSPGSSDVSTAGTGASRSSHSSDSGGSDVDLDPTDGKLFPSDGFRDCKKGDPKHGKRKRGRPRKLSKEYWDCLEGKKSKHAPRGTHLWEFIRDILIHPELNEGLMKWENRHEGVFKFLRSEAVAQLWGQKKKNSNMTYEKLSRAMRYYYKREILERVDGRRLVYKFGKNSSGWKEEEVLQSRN
In short: as §1

CRX = CRX (Homo sapiens, UniProt O43186 1-299); details: protein: recombinant; tags: N-terminal GST; dsDNA, one strand shown
In short: as §1

ETV1 = ETV1 (Homo sapiens, UniProt P50549 1-477); details: protein: recombinant; tags: N-terminal GST; dsDNA, one strand shown
In short: as §1

ERF = molecular target: T6, ERF (Homo sapiens, UniProt P50548 1-548); details: protein: recombinant; tags: N-terminal GST; dsDNA, one strand shown
T6 sequence: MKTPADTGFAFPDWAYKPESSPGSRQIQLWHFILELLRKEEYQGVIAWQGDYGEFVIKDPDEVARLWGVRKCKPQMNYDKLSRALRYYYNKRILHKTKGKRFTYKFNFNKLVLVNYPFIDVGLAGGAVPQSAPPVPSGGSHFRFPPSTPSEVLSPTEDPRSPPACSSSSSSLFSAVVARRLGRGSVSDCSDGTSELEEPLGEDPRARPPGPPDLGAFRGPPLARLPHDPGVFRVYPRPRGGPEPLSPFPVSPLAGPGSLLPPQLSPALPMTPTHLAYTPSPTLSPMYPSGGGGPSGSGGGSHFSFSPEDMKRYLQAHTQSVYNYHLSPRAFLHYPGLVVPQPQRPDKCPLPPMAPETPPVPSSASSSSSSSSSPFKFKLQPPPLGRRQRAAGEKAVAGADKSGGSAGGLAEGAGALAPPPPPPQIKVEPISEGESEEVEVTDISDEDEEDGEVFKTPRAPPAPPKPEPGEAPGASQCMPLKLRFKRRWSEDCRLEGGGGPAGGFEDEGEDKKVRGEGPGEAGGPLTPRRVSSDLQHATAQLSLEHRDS
In short: as §1

ETV3L = molecular target: T7, ETV3L (Homo sapiens, UniProt Q6ZN32 1-361); details: protein: recombinant; tags: N-terminal GST; dsDNA, one strand shown
T7 sequence: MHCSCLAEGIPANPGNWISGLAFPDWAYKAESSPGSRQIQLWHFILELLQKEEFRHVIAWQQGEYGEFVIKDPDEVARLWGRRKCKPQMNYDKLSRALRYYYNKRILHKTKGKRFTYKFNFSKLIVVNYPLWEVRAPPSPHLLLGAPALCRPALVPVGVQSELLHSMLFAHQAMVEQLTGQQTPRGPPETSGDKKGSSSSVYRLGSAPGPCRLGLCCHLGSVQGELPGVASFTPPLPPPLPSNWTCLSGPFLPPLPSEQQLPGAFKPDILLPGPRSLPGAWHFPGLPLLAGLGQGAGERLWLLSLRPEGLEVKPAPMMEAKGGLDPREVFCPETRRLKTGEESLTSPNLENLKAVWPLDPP
In short: as §1

ETS2 = molecular target: T8, ETS2 (Homo sapiens, UniProt P15036 1-469); details: protein: recombinant; tags: N-terminal GST; dsDNA, one strand shown
T8 sequence: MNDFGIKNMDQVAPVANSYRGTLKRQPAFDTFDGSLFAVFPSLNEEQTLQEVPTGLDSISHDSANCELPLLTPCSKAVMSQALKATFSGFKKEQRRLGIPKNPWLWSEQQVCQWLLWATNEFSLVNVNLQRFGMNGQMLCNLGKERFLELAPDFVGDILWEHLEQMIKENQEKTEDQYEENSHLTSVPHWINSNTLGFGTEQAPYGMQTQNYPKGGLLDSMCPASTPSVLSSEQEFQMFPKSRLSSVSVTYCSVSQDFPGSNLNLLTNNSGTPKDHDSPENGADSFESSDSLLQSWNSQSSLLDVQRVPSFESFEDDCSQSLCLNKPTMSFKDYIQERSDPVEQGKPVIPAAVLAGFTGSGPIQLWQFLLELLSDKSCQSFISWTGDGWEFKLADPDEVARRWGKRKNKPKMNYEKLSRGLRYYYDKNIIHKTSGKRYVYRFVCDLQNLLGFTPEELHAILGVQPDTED
In short: as §1

SPDEF = molecular target: T9, SPDEF (Homo sapiens, UniProt O95238 1-335); details: protein: recombinant; tags: N-terminal GST; dsDNA, one strand shown
T9 sequence: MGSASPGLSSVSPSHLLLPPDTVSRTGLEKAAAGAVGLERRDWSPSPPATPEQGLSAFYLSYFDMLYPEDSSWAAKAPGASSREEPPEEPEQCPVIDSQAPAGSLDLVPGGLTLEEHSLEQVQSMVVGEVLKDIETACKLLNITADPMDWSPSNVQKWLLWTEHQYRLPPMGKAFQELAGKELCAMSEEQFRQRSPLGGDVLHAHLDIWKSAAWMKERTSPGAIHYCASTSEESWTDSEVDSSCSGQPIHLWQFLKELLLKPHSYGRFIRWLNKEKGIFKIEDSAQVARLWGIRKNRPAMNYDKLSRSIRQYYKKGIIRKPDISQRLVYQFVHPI
In short: as §1

ETV7 = molecular target: T10, ETV7 (Homo sapiens, UniProt Q9Y603 1-341); details: protein: recombinant; tags: N-terminal GST; dsDNA, one strand shown
T10 sequence: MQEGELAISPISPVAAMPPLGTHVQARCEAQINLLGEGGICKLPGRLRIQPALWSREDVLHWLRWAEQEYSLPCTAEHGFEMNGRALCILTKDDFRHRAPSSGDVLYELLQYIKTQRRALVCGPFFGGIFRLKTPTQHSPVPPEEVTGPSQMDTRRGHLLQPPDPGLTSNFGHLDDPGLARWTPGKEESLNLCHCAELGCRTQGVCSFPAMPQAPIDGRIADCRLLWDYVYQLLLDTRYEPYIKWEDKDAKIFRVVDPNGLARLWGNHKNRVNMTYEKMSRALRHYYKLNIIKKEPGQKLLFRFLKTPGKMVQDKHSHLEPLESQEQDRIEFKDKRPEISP
In short: as §1

ELF5 = molecular target: T11, ELF5 (Homo sapiens, UniProt Q9UKW6-2 1-255); details: protein: recombinant; tags: N-terminal GST; dsDNA, one strand shown
T11 sequence: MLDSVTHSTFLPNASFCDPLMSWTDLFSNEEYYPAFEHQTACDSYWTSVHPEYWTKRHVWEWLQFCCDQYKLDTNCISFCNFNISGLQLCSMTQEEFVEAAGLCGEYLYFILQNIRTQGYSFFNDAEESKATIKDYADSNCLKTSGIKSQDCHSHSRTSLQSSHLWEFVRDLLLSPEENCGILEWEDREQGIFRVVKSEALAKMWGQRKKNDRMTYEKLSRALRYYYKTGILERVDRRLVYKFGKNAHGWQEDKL
In short: as §1

ETV3 = molecular target: T12, ETV3 (Homo sapiens, UniProt P41162-2 1-143); details: protein: recombinant; tags: N-terminal GST; dsDNA, one strand shown
T12 sequence: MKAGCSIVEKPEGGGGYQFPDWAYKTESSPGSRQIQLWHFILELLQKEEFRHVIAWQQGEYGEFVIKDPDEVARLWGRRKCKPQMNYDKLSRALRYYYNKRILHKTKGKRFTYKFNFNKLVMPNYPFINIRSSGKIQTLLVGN
In short: as §1

ETV6 = ETV6 (Homo sapiens, UniProt P41212 1-452); details: protein: recombinant; tags: N-terminal GST; dsDNA, one strand shown
In short: as §1

Sequence of ETV1 (P50549 whole entry): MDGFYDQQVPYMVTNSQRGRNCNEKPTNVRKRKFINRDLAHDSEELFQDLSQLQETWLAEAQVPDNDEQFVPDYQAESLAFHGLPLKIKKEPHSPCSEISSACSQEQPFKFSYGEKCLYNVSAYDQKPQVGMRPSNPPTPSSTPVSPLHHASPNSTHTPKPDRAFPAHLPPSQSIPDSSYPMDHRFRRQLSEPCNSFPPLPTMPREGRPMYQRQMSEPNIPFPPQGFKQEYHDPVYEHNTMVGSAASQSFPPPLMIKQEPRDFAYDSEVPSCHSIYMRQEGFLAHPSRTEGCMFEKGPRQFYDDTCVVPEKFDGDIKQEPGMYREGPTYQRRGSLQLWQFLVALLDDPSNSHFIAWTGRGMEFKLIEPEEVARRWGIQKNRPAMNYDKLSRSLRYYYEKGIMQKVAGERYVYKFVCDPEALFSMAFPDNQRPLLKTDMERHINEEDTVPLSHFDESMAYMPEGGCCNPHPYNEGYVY
Sequence of HSF1 (Q00613 whole entry): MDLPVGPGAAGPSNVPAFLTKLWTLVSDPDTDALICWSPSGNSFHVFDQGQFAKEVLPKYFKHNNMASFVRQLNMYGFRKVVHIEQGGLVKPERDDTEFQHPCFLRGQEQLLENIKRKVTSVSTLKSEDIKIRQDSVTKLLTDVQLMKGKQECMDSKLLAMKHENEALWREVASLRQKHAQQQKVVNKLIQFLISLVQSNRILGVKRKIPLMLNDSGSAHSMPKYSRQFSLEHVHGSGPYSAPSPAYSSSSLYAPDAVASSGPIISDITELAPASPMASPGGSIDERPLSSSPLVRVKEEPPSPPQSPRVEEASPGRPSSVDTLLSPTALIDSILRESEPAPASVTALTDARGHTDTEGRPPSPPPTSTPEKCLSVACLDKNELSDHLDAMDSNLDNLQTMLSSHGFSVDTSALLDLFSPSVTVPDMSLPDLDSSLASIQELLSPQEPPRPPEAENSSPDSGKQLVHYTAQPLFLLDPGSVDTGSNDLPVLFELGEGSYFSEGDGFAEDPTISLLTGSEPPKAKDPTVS
Sequence of ETV5 (P41161 whole entry): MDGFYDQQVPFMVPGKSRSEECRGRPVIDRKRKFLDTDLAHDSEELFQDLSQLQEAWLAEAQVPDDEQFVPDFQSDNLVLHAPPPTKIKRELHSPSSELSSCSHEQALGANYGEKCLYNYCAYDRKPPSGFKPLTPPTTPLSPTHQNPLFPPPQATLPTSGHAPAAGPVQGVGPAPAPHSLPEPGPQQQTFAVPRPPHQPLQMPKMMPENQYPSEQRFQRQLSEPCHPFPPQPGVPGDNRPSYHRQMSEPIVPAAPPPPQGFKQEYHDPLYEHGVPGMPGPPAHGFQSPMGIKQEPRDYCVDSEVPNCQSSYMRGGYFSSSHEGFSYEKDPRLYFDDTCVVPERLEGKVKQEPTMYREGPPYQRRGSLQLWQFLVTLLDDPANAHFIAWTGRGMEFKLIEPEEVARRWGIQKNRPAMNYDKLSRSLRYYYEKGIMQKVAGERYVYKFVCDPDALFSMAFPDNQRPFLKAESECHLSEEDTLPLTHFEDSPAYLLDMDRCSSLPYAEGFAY
Sequence of CRX (O43186 whole entry): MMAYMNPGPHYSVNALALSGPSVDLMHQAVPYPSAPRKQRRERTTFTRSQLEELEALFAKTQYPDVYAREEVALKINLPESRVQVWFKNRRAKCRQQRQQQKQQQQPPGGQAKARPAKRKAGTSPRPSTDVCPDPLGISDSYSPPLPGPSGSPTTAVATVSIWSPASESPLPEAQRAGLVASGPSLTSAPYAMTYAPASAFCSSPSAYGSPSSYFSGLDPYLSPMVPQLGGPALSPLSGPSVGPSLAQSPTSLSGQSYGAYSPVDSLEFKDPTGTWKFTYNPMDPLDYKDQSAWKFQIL
Sequence of ETV6 (P41212 whole entry): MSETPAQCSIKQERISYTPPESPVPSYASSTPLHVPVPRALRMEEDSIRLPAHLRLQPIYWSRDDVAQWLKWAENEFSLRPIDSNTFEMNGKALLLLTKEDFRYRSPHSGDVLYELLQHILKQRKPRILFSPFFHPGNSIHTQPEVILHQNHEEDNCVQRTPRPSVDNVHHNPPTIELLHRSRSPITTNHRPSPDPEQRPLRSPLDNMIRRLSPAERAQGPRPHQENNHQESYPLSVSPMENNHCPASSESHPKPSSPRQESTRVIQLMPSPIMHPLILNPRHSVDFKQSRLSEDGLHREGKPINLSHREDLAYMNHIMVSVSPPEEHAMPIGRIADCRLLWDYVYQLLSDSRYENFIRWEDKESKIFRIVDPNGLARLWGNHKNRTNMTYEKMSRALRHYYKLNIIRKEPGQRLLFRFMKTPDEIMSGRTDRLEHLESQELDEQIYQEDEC
Sequence of ELF4 (Q99607 whole entry): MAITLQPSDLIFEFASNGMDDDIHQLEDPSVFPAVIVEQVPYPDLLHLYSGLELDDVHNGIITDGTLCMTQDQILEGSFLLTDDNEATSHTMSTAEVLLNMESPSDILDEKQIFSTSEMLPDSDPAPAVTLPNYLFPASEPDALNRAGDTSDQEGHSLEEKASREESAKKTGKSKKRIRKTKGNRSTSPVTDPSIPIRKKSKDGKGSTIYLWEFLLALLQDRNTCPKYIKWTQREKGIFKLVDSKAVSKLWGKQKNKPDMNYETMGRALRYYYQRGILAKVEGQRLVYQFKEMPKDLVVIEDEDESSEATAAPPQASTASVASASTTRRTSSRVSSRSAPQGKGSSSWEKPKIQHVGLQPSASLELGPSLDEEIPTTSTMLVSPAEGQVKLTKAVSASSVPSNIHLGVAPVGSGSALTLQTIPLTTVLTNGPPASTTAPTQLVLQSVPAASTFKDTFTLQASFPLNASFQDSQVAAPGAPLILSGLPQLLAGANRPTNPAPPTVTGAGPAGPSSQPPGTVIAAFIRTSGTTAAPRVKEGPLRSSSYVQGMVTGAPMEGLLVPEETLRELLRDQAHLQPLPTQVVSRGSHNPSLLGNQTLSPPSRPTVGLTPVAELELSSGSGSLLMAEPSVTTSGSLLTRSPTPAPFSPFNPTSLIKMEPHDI

Sequence	binding signal (FEV)	binding signal (ETV5)	binding signal (HSF1)	binding signal (SPIC)	binding signal (ELF4)	binding signal (ELK4)	binding signal (ETV2)	binding signal (ELF3)	binding signal (CRX)	binding signal (ETV1)	binding signal (ERF)	binding signal (ETV3L)	binding signal (ETS2)	binding signal (SPDEF)	binding signal (ETV7)	binding signal (ELF5)	binding signal (ETV3)	binding signal (ETV6)
AAATTA	1.19 fold enrichment (6-mer frequency, TF over GST control)	1.26 fold enrichment (6-mer frequency, TF over GST control)	1.44 fold enrichment (6-mer frequency, TF over GST control)	1.21 fold enrichment (6-mer frequency, TF over GST control)	1.23 fold enrichment (6-mer frequency, TF over GST control)	1.28 fold enrichment (6-mer frequency, TF over GST control)	1.4 fold enrichment (6-mer frequency, TF over GST control)	1.31 fold enrichment (6-mer frequency, TF over GST control)	1.65 fold enrichment (6-mer frequency, TF over GST control)	1.2 fold enrichment (6-mer frequency, TF over GST control)	1.26 fold enrichment (6-mer frequency, TF over GST control)	1.31 fold enrichment (6-mer frequency, TF over GST control)	1.27 fold enrichment (6-mer frequency, TF over GST control)	1.18 fold enrichment (6-mer frequency, TF over GST control)	1.32 fold enrichment (6-mer frequency, TF over GST control)	1.24 fold enrichment (6-mer frequency, TF over GST control)	1.29 fold enrichment (6-mer frequency, TF over GST control)	1.25 fold enrichment (6-mer frequency, TF over GST control)
ACTTAC	1.09 fold enrichment (6-mer frequency, TF over GST control)	1.17 fold enrichment (6-mer frequency, TF over GST control)	1.15 fold enrichment (6-mer frequency, TF over GST control)	1.1 fold enrichment (6-mer frequency, TF over GST control)	1.24 fold enrichment (6-mer frequency, TF over GST control)	1.12 fold enrichment (6-mer frequency, TF over GST control)	1.06 fold enrichment (6-mer frequency, TF over GST control)	1.23 fold enrichment (6-mer frequency, TF over GST control)	1.42 fold enrichment (6-mer frequency, TF over GST control)	1.16 fold enrichment (6-mer frequency, TF over GST control)	1.08 fold enrichment (6-mer frequency, TF over GST control)	1.09 fold enrichment (6-mer frequency, TF over GST control)	1.14 fold enrichment (6-mer frequency, TF over GST control)	1.13 fold enrichment (6-mer frequency, TF over GST control)	1.14 fold enrichment (6-mer frequency, TF over GST control)	1.21 fold enrichment (6-mer frequency, TF over GST control)	1.09 fold enrichment (6-mer frequency, TF over GST control)	1.13 fold enrichment (6-mer frequency, TF over GST control)
